Source: the supplement of paper PMC10498489
About 330 (14%) of roughly 2,300 compounds showed activity. The list is a sample of the results. Unmarked numbers belong to inactive results.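 How the source made its calls: active = median modified Z-score above 1.96; inactive = 1.96 or below.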

Each compound was assayed on HepG2 Srxn1-GFP reporter cells (+30 nM CDDO-Me) (assay: Srxn1-GFP intensity median modified Z-score relative to plate median; higher = stronger NRF2 / oxidative stress reporter activation, active = hit call of the paper). Conditions: 10 µM; exposure time: 24h.
Procedure, shortened: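 Each value is the replicate median of a per-plate modified Z-score for GFP intensity in HepG2 Srxn1-GFP BAC reporter cells. The cells (20,000 per well, 96-well plates, three replicate plates) received compound at 10 μM together with an NRF2 activator at 30 nM for 24 h, in ≤0.1% DMSO. Cytoplasmic GFP was quantified per cell from confocal images of formaldehyde-fixed, Hoechst-stained cells, leaving out images with fewer than 100 cells, and scaling used 1.4826 × median absolute deviation.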

Compound | Srxn1-GFP intensity median modified Z-score
NC(CCC(=O)NC(CS)C(=O)NCC(=O)O)C(=O)O (stereo unspecified) [euspeclibcmpd132] | 1.19
O=C(c1ccccc1Nc1cccc(C(F)(F)F)c1)N1CCC1 | 1.38
O=C(O)C(O)[C@H](O)[C@H](O)[C@H](O)[C@H](O)CO (stereo partly specified) [euspeclibcmpd2445] | -0.00236
CCCC[C@@H](CC)COC(=O)c1ccccc1O [euspeclibcmpd865] | -0.26
COc1ccc(C2COc3c(ccc(O)c3OC)C2)c(OC)c1O (stereo unspecified) [euspeclibcmpd1831] | 1.65
CCC(N)C12CC3CC(CC(C3)C1)C2 (stereo unspecified) | 0.333
COc1ccc(CCN(C)CCCC(C#N)(c2ccc(OC)c(OC)c2)C(C)C)cc1OC (stereo unspecified) [euspeclibcmpd958] | 5.38 (active)
COc1cc(NS(C)(=O)=O)ccc1N=c1c2ccccc2[nH]c2ccccc12 [euspeclibcmpd557] | -1.65
COc1ccc([C@H]2Oc3cc(OC)cc(OC)c3C[C@H]2O)cc1 [euspeclibcmpd1383] | 0
C[C@@H]1CC[C@H]2C(C)(C)C3CC12CC[C@@]3(C)O (stereo partly specified) [euspeclibcmpd1468] | -0.304
COc1cc(C(=O)N2CCOCC2)cc(OC)c1OC [euspeclibcmpd666] | 0.129
CC(C)=CCc1c2c(c3occ(-c4ccc(O)cc4)c(=O)c3c1O)C=CC(C)(C)O2 [euspeclibcmpd1709] | 1.14
CC(=O)NC(CCC(C)C)C(=O)O (stereo unspecified) | 1.23
CC(=O)OC=C1CSC2C(NC(=O)Cc3cccs3)C(=O)N2C1C(=O)O (stereo unspecified) [euspeclibcmpd2267] | 0.967
CCCC[C@@H](CC)COC(=O)C(C#N)=C(c1ccccc1)c1ccccc1 [euspeclibcmpd936] | 0.649
C[C@@H]1CC[C@H]2[C@@H](C)C(O)O[C@@H]3O[C@]4(C)CC[C@@H]1[C@]32OO4 (stereo partly specified) [euspeclibcmpd1251] | 3.33 (active)
CN1C(=O)CC[C@H]1c1cccnc1 [euspeclibcmpd75] | -0.303
CN1CCN(CCCN2c3ccccc3Sc3ccc(Cl)cc32)CC1 [euspeclibcmpd249] | 3.78 (active)
CC(C)=c1nc(N(C)S(C)(=O)=O)nc(-c2ccc(F)cc2)c1=CC[C@@H](O)C[C@@H](O)CC(=O)O [euspeclibcmpd2132] | 0.158
C[C@H](CCC(=O)O)[C@H]1CCC2C3C(CC[C@@]21C)[C@@]1(C)CC[C@@H](O)C[C@H]1C[C@@H]3O (stereo partly specified) [euspeclibcmpd2109] | -0.352
CC1(C)SC2C(NC(=O)C(C(=O)O)c3ccsc3)C(=O)N2C1C(=O)O (stereo unspecified) [euspeclibcmpd2129] | -0.127
CCCNCCCCCC[N+](C)(C)C [euspeclibcmpd616] | 1.43
COC1=CC(/C=C/c2ccccc2)OC(=O)C1 (stereo unspecified) [euspeclibcmpd1481] | -0.206
CC(=O)O[C@H]1C[C@@H](OC(C)=O)C(C)(C)C2C[C@@H](OC(C)=O)[C@@]3(C)C4=CC(=O)O[C@@H](c5ccoc5)[C@]4(C)CCC3[C@]21C (stereo partly specified) [euspeclibcmpd1532] | 0.0053

Compound | Srxn1-GFP intensity median modified Z-score
O=C(C=Cc1ccccc1)c1ccc(O)cc1O [euspeclibcmpd1990] | 2.48 (active)
COc1c(O)c(C)c(C=CCCCCCCCCO)c(O)c1OC [euspeclibcmpd1216] | -0.228
Nc1ccc(S(=O)(=O)N=c2[nH]ccs2)cc1 [euspeclibcmpd281] | -0.259
COc1cc(=NS(=O)(=O)c2ccc(N)cc2)[nH]c(OC)n1 [euspeclibcmpd399] | -0.451
COc1ccc2c(c1)OCC(Cc1ccc(O)c(OC)c1)C2=O (stereo not drawn) [euspeclibcmpd1837] | 0.677
O=c1n(CCCN2CCN(c3cccc(Cl)c3)CC2)nc2ccccn12 [euspeclibcmpd533] | 0
CC(=O)OC1CC2C(C)(C)C(O)CCC2(C)C2CCC3(C)C(=CC(=O)OC3c3ccoc3)C12C (stereo unspecified) [euspeclibcmpd1952] | 0.595
O=C(OCC(=O)N1CCCC1)c1sc2cc(Cl)cc(Cl)c2c1Cl | 0.374
CC(=O)O[C@@]12CO[C@@H]1C[C@H](O)[C@@]1(C)C(=O)C(=O)C3C(C)[C@@H](OC(=O)[C@@H](O)[C@@H](NC(=O)OC(C)(C)C)c4ccccc4)C[C@@](O)([C@@H](OC(=O)c4ccccc4)C12)C3(C)C (stereo partly specified) [euspeclibcmpd1130] | 1.49
CCCCOc1cc(C(=O)OCCN(CC)CC)ccc1N [euspeclibcmpd809] | 16.2 (active)
CON=C(C(=O)NC1C(=O)N2C(C(=O)O)=C(CSc3nnnn3C)CSC12)c1csc(=N)[nH]1 (stereo unspecified) [euspeclibcmpd505] | -0.115
Cc1nc2sccn2c(=O)c1CCN1CCC(=C(c2ccc(F)cc2)c2ccc(F)cc2)CC1 [euspeclibcmpd532] | 7.86 (active)
COc1cc(-c2coc3cc(OCc4ccccc4)c(OC)c(O)c3c2=O)cc(OCc2ccccc2)c1OC [euspeclibcmpd1942] | -0.32
COc1cc2[nH]c(N3CCN(C(=O)c4ccco4)CC3)nc(=N)c2cc1OC [euspeclibcmpd1302] | -0.393
CC1(C)O[C@H]2CC(=O)OC[C@]23[C@H]2CC[C@@]4(C)[C@H](c5ccoc5)OC(=O)C5O[C@]54[C@]2(C)C(=O)C[C@@H]13 (stereo partly specified) [euspeclibcmpd1497] | 0.563
CC1(C)CC[C@]2(C(=O)O)CC[C@]3(C)C(=CCC4[C@@]5(C)CC[C@@H](O)C(C)(C)C5CC[C@]43C)C2C1 (stereo partly specified) [euspeclibcmpd1603] | 4.09 (active)
CC(=O)Nc1ccc(S(=O)(=O)Nc2ccc(C)cc2)cc1 | 0.323
c1ccc(C(c2ccccc2)(c2ccccc2)n2ccnc2)cc1 | 1.95
CC(=O)O[C@H]1CC[C@@]2(C)C(CC[C@]3(C)C2CC=C2C4CC(C)(C)CC[C@]4(C)CC[C@]23C)C1(C)C (stereo partly specified) [euspeclibcmpd1641] | -0.192
CC1(C)C2CC[C@]3(C)C(C(=O)C=C4C5C[C@@](C)(C(=O)O)CC[C@]5(C)CC[C@]43C)[C@@]2(C)CC[C@@H]1O (stereo partly specified) [euspeclibcmpd1147] | -1.35
Cc1cc(/C=C/c2ccc3cc(N(C)C)ccc3[n+]2C)c(C)n1-c1ccccc1 [euspeclibcmpd260] | 28.6 (active)
Oc1c(Cl)cc(Cl)c2cccnc12 [euspeclibcmpd537] | 2.82 (active)
C=CCOC(=O)C1=C(C)NC(C)=C(C(=O)OCC=C)C1/C=C/c1ccccc1 | 4.92 (active)
NCCC(=O)NC(Cc1c[nH]cn1)C(=O)O (stereo unspecified) [euspeclibcmpd1431] | -0.178

Compound | Srxn1-GFP intensity median modified Z-score
CCN1CCN(C(=O)NC(C(=O)NC2C(=O)N3C2SC(C)(C)[C@@H]3C(=O)O)c2ccccc2)C(=O)C1=O (stereo partly specified) [euspeclibcmpd2069] | 0
COc1ccccc1N1CCN(CCCNc2cc(=O)n(C)c(=O)n2C)CC1 [euspeclibcmpd1121] | -0.334
COc1cc(OC)c(C(=O)CCCN2CCCC2)c(OC)c1 [euspeclibcmpd1235] | -0.587
CON=C(C(=O)NC1C(=O)N2C(C(=O)O)=C(C[N+]3(C)CCCC3)CSC12)c1csc(=N)[nH]1 (stereo unspecified) [euspeclibcmpd504] | 35.8 (active)
N=C(N)c1ccc(N=NNc2ccc(C(=N)N)cc2)cc1 [euspeclibcmpd1093] | 0.338
CC(=O)Nc1ccc(OC(C)=O)cc1 [euspeclibcmpd1187] | -0.386
CC(C)(Oc1ccc(Cl)cc1)C(=O)O [euspeclibcmpd1029] | -0.706
CCC1C(=O)OC[C@@H]1Cc1cncn1C (stereo partly specified) [euspeclibcmpd2263] | 0.439
CON=C(C(=O)N[C@@H]1C(=O)N2C(C(=O)O)=C(COC(C)=O)CS[C@H]12)c1csc(=N)[nH]1 [euspeclibcmpd2262] | -0.173
Cc1cc(C(C)(C)C)c(O)c(C)c1CC1=NCCN1 [euspeclibcmpd222] | 0.261
CC(C)(C)c1ccc(C(=O)N/N=C/c2ccc([N+](=O)[O-])o2)cc1 | 1.17
CC1=C(/C=C/C(C)=C/C=C/C(C)=C/CO)C(C)(C)CCC1 [euspeclibcmpd419] | -0.0835
COC1=CC(=O)C=C(OC)C1=O [euspeclibcmpd2007] | 0.392
CCN(CC)CCNC(=O)c1cc(S(C)(=O)=O)ccc1OC [euspeclibcmpd525] | -0.717
CCC(C)C(=O)O[C@H]1C[C@H](O)C=C2C=C[C@H](C)[C@H](CC[C@@H](O)C[C@@H](O)CC(=O)O)C21 (stereo partly specified) [euspeclibcmpd2392] | -0.0232
CCN(CC)CCCC(C)N=c1c2ccc(Cl)cc2[nH]c2ccc(OC)cc12 (stereo unspecified) [euspeclibcmpd261] | 19.2 (active)
COC(=O)C1=C(C)N=C(C)C(C(=O)OC(C)C)C1c1cccc2nonc12 (stereo unspecified) [euspeclibcmpd996] | -0.132
COc1ccc2c(c1)OC[C@@H](Cc1ccc(OC)c(OC)c1)[C@@H]2O [euspeclibcmpd2183] | 1.04
CN1CCC[C@H]1c1cccnc1 [euspeclibcmpd957] | 8.21 (active)
NCCc1c[nH]cn1 [euspeclibcmpd147] | 0.0512
NC(=O)COC(=O)c1ccccc1Nc1cccc(C(F)(F)F)c1 | 1.26
CCNC1CN(CCCOC)S(=O)(=O)c2sc(S(N)(=O)=O)cc21 (stereo not drawn) [euspeclibcmpd1945] | -0.371
CN1CCC(=C2c3ccccc3Sc3ccccc32)CC1 [euspeclibcmpd1250] | 0.25
